The values below come from PubChem BioAssay.

For assay [1], the system named is PRMT1 (protein arginine N-methyltransferase 1). The experiment in a line: PRMT1 binders on small-molecule microarrays, primary screen, biochemical, small-molecule microarray, 635 nm fluorescence (AID 1088).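 Further: binding of Prmt1 protein to compounds spotted on small-molecule microarray slides.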 Conditions: small-molecule microarray binding, higher = more signal.
The nature of assay [2]: yeast growth modulation, basal conditions, primary screen, YJM789 clinical isolate, OD600, 24 h (AID 1089).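 Further: growth of clinical yeast isolate S. cerevisiae YJM 789 seeded 1000 cells per well; test concentration not given here.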 As to conditions: S. cerevisiae YJM789 growth, higher = more signal, called active from +8 up or from −8 down.
A short description of assay [3]: fission yeast growth modulation, primary screen, strain 972, OD600, 24 h, no modulator (AID 1090).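 Further: basal condition with compound alone and no growth modifier present; test concentration not given here.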 As to conditions: S. pombe 972 growth, higher = more signal, called active from +8 up or from −8 down.
The nature of assay [4]: S. cerevisiae growth modulation with rapamycin, primary screen, strain BY4716, OD600, 96 h (AID 1091). Further: test concentration not given here. Conditions: higher = more signal, called active from +8 up or from −8 down.
Assay [5] concerns the target Torsin-1A-interacting protein 2 (Homo sapiens) (UniProt Q8NFQ8). The experiment in a line: LULL1 binders on small-molecule microarray, primary screen, cell lysate, human LULL1 lysate, 635/667 nm fluorescence (AID 1092).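 Further: probe is lysate of COS7 cells overexpressing human LULL1; score merges per-feature 667 nm fluorescence with signal-to-noise.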 Conditions: hLULL1 lysate binding, 635 nm fluorescence, higher = more signal.
A short description of assay [6]: E. coli growth modulation, two-sided OD650, primary screen, E. coli filamentation project, strain DRC41, 24 h (AID 1093).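 Further: MC1000 strain lacking acrAB efflux and sulA so SOS filamentation is blocked; test concentration not given here.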 Conditions: OD650, 24 h, higher = more signal, called active from +8 up or from −8 down.
The nature of assay [7]: small-molecule microarray binders of probe aLefty2, primary screen, biochemical, biotinylated probe, 635/667 nm fluorescence (AID 1094).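 Further: score merges spot fluorescence near 667 nm with spot signal-to-noise ratio.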 As to conditions: higher = more signal.
Assay [8] relates to Noggin (protein binding on small-molecule microarray). The experiment in a line: Noggin binders on small-molecule microarray, primary screen, biochemical, 635/667 nm fluorescence (AID 1095).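 Further: score merges 667 nm feature fluorescence with signal to noise over triplicate slides.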 As to conditions: 635 nm fluorescence, higher = more signal.
Assay [9] has as its target Neurogenic locus notch homolog protein 3 (Homo sapiens) (UniProt Q9UM47). Description: NOTCH3 binders on small-molecule microarray, primary screen, biochemical, 635/667 nm fluorescence (AID 1096). Conditions: NOTCH3 binding, 635 nm fluorescence, higher = more signal.
The nature of assay [10]: small-molecule microarray binders of probe aEGFR, primary screen, biochemical, biotinylated probe, 635/667 nm fluorescence (AID 1097).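 Further: probe is a biotinylated anti-EGFR antibody binding compounds printed on slides; score combines fluorescence near 667 nm and signal to noise of each spot.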 As to conditions: higher = more signal.
For assay [11], the system named is Plasmodium falciparum Sir2 (PF13_0152, Sir2A). The experiment in a line: pfSir2 binders on small-molecule microarrays, primary screen, biochemical, small-molecule microarray, 635 nm fluorescence (AID 1098).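 Further: score merges spot fluorescence intensity with its signal-to-noise ratio.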 Conditions: small-molecule microarray binding, fluorescence 635 nm; higher = more signal.
The nature of assay [12]: small-molecule microarray binders of probe aDKK1, primary screen, biochemical, biotinylated probe, 635/667 nm fluorescence (AID 1099).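 Further: score merges 667nm spot fluorescence with signal to noise across triplicate slides; reference of the scale not given here.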 As to conditions: higher = more signal.
The nature of assay [13]: small-molecule microarray binders of probe aCHRDL2, primary screen, biochemical, biotinylated probe, 635/667 nm fluorescence (AID 1100). As to conditions: higher = more signal.
The nature of assay [14]: splicing luciferase reporter signal modulators, primary screen, spliceosome inhibition project, cell-based, HEK293, splice +/- reporter (AID 1101).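 Further: HEK293 cells carrying a splicing-competent luciferase reporter gene; test concentration not given here.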 Conditions: luminescence, 24 h, higher = more signal, called active from +8 up or from −8 down. (In general: In a reporter assay the amount or activity of a reporter protein is the signal.)
Assay [15] has as its target Fibroblast growth factor 10 (Homo sapiens) (UniProt O15520). The experiment in a line: FGF10 binders on small-molecule microarrays, primary screen, biochemical, small-molecule microarray, 635 nm fluorescence (AID 1102). Conditions: FGF10 binding, fluorescence 635 nm, higher = more signal.
For assay [16], the system named is glycogen synthase kinase-3 (GSK3A per assay name; protocol says GSK3B). Description: GSK3 binders on small-molecule microarrays, primary screen, biochemical, small-molecule microarray, 635 nm fluorescence, GSK3A (AID 1103). Further: the record names both GSK3A and GSK3B. Conditions: small-molecule microarray binding, fluorescence 635 nm; higher = more signal.
Assay [17] concerns the target Epidermal growth factor receptor (Homo sapiens) (UniProt P00533). Description: EGFR binders on small-molecule microarrays, primary screen, biochemical, small-molecule microarray, 635 nm fluorescence (AID 1104).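 Further: score merges 667 nm emission intensity with spot signal to noise over triplicate slides.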 Conditions: EGFR binding, higher = more signal.
The target of assay [18] is Follistatin-related protein 3 (Homo sapiens) (UniProt O95633). The experiment in a line: FSTL3 binders on small-molecule microarrays, primary screen, biochemical, small-molecule microarray, 635 nm fluorescence (AID 1105).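 Further: score merges emission near 667 nm and signal to noise per printed spot across three slides.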 As to conditions: FSTL3 binding, higher = more signal.
Follistatin-related protein 3 (Homo sapiens), sequence (O95633 whole entry, looked up): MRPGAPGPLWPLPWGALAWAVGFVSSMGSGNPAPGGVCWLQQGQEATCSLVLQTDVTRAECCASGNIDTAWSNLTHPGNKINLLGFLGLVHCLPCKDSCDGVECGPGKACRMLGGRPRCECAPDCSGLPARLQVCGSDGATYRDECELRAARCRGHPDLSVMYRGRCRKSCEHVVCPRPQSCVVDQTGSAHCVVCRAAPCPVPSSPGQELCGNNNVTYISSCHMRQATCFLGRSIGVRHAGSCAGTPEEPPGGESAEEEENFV
Assay [19] concerns the target Dickkopf-related protein 1 (Homo sapiens) (UniProt O94907). The experiment in a line: DKK1 binders on small-molecule microarrays, primary screen, biochemical, small-molecule microarray, 635 nm fluorescence scan (AID 1106).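 Further: score merges emission near 667 nm with signal to noise over three replicate slides.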 As to conditions: DKK1 binding, higher = more signal.
Assay [20] has as its system Inhibin beta A chain (activin A). Description: INHBA (activin A) binders on microarrays, primary screen, biochemical, small-molecule microarray, 635 nm fluorescence scan (AID 1107).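 Further: mouse activin A protein probed at 4.33 µg/mL on printed slides; score merges bound-protein fluorescence near 667 nm with spot signal-to-noise.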 Conditions: small-molecule microarray binding, higher = more signal.

The structures appear in SMILES notation. Activity calls are given as the source filed them.

Dickkopf-related protein 1 (Homo sapiens), sequence (O94907 whole entry, looked up): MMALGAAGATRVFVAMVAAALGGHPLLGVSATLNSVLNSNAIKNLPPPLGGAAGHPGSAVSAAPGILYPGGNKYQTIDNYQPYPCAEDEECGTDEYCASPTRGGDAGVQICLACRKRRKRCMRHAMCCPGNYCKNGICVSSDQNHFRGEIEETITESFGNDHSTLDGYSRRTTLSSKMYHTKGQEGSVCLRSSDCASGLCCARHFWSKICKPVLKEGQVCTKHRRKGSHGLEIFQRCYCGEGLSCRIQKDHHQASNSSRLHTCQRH
Epidermal growth factor receptor (Homo sapiens), sequence (P00533 whole entry, looked up): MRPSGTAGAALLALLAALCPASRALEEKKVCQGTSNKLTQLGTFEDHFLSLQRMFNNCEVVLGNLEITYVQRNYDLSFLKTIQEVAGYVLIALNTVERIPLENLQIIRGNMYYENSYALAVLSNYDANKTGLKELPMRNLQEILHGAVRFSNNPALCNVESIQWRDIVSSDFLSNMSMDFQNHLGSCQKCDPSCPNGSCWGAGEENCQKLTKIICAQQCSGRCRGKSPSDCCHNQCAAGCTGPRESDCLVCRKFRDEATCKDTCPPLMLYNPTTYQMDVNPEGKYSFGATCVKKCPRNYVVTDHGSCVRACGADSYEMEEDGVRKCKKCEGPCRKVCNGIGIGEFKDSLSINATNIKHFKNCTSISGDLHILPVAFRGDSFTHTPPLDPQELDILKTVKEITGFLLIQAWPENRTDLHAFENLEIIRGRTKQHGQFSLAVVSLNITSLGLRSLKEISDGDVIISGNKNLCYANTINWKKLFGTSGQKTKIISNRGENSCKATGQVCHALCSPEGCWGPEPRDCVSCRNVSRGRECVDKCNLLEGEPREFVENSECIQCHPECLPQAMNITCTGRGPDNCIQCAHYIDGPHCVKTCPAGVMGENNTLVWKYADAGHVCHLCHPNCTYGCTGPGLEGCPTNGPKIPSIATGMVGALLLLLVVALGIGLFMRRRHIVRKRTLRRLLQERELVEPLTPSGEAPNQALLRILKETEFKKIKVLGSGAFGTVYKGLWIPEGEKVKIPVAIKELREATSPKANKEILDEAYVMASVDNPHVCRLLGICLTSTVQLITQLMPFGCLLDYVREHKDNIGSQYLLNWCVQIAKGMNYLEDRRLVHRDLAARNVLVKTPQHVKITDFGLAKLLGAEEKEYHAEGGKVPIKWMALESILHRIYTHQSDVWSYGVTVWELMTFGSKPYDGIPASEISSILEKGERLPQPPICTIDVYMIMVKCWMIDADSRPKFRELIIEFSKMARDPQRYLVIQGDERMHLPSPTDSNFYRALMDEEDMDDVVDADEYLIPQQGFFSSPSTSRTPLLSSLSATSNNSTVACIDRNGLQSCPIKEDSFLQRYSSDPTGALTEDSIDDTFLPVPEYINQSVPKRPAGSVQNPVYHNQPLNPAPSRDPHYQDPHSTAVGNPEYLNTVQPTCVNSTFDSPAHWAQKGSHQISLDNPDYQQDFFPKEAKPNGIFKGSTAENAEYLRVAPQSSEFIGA
Torsin-1A-interacting protein 2 (Homo sapiens), sequence (Q8NFQ8 whole entry, looked up): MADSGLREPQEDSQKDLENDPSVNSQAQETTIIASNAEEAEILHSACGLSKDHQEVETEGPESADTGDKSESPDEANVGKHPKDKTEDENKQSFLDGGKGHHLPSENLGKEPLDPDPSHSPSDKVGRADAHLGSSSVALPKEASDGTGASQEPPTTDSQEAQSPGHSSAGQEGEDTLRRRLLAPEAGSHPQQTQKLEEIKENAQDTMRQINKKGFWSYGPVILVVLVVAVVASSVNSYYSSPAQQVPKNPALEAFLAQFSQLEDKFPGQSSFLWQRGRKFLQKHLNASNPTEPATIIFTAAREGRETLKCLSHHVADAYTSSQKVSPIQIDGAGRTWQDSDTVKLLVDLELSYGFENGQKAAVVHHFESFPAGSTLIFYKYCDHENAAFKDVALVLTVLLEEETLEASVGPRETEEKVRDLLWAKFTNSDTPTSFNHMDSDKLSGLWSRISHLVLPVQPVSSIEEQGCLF
Fibroblast growth factor 10 (Homo sapiens), sequence (O15520 whole entry, looked up): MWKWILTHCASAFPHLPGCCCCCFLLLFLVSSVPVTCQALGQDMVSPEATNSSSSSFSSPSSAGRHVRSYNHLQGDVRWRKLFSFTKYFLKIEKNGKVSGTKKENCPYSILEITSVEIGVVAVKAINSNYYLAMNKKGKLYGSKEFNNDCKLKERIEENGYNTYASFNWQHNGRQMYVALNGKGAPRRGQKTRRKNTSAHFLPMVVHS
Neurogenic locus notch homolog protein 3 (Homo sapiens), sequence (Q9UM47 whole entry, looked up): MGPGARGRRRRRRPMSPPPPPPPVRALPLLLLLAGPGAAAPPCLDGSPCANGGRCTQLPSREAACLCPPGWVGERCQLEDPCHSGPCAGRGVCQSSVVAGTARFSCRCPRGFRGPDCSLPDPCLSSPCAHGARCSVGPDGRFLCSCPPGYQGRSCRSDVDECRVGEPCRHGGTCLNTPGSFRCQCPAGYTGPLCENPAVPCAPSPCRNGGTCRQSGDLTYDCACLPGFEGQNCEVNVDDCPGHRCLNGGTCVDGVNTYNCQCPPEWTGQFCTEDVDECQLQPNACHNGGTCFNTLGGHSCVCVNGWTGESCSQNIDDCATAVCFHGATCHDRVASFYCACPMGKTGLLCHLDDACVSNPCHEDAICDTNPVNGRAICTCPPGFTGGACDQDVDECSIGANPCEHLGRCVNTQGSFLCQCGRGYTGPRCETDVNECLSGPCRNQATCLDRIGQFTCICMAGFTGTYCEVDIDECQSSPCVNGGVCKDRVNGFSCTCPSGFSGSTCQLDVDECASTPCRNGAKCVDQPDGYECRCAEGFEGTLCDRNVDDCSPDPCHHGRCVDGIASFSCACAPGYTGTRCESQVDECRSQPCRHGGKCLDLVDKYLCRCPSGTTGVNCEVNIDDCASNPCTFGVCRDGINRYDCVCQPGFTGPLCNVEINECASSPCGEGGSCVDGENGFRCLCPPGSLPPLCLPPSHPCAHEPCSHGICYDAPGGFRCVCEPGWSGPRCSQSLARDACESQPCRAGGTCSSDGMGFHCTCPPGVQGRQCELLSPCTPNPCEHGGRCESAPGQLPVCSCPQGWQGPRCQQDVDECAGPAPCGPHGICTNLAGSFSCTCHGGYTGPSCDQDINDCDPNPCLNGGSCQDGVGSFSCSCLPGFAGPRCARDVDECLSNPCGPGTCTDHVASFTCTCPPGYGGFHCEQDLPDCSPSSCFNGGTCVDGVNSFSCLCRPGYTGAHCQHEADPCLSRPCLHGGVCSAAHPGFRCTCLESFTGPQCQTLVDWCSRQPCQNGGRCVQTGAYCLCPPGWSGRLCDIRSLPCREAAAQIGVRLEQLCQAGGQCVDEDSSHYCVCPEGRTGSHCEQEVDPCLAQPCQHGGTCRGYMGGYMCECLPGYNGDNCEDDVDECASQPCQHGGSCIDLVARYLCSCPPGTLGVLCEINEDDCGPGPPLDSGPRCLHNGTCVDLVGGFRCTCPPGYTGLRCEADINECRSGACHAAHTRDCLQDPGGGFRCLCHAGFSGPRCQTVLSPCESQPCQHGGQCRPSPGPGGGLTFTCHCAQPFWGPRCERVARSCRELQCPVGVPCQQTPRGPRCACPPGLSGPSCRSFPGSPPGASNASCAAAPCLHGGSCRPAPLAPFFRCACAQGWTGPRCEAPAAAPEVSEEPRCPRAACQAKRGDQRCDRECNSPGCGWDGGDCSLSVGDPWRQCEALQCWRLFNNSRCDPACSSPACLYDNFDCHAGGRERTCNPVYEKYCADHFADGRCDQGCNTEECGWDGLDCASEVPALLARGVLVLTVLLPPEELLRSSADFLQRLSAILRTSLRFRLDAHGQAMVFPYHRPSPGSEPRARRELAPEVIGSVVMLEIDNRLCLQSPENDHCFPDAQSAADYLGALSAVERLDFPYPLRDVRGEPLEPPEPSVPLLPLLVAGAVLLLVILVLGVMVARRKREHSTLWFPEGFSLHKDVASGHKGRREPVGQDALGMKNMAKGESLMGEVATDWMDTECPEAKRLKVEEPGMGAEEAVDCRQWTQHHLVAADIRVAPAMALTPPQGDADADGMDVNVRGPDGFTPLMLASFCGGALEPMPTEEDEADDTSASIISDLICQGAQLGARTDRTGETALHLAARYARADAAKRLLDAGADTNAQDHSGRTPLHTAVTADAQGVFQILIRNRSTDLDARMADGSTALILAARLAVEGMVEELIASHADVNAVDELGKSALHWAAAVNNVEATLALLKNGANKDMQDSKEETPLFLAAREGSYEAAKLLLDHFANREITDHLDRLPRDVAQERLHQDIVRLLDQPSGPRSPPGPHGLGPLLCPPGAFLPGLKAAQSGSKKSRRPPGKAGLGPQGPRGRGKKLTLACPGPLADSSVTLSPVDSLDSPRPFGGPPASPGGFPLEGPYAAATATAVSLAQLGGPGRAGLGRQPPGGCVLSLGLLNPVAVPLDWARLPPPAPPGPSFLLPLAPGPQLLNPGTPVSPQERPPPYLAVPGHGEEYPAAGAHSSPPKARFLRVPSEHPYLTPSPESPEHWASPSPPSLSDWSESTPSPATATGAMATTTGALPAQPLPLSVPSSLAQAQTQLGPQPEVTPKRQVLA

For the compound `CC(C)C[C@@H]1NC(=O)[C@H]2C[C@@H](C(=O)O)[C@@H](c3ccc(O)cc3)N2C1=O`, the composite z-score was determined as 0.879 in assay [1]; 1.15 in [5]; 0.449 in assay [7]; 0.4 in assay [8]; 0.436 in assay [9]; 0.0577 in [10]. Besides, the composite z-score in assay [11] was 1.08; in assay [12] it was 0.717; in assay [13], 0.171; in assay [15] it was 0.0112; in [16] it was 0.141; in [17], -0.284. Further, the values for the composite z-score in assay [18], in assay [19] and in assay [20] were 0.0204, 0.63 and 1.05, respectively. In addition, the z-score in assay [2] is 0.634 (inactive); in [3], -0.213 (inactive); in [4], 1.83 (inactive); in [6], 0.831 (inactive); in assay [14] it was -0.0559 (inactive).

As to `O=C1[C@H]2[C@H]3[C@H](O)[C@H](O)CC(=NO[C@@H]4O[C@H](CO)[C@@H](O)[C@H](O)[C@H]4O)[C@H]3CC[C@H]2C(=O)N1C1CCCCC1`, the composite z-score in assay [1] is 1.55; in assay [5], 1.58; in assay [7] it was -0.0652; in assay [8] it was 1.36; in assay [9] it was 0.308; in assay [10], -0.12. Further, the composite z-score is 0.643 in [11]; 0.0533 in assay [12]; -0.0589 in assay [13]; 0.0041 in assay [15]; 0.266 in assay [16]; -0.0158 in assay [17]. Moreover, the values for the composite z-score in assay [18], in assay [19] and in assay [20] were -0.182, -0.191 and -1.65, respectively. In addition, the z-score in assay [2] is -0.546 (inactive); in assay [3], 0.506 (inactive); in [4] it was -0.0694 (inactive); in assay [6] it was 0.15 (inactive); in assay [14], -0.381 (inactive).

For the compound `O=C1O[C@@H](c2ccccc2)[C@@H](c2ccccc2)N2[C@@H](c3ccccc3OCCO)[C@]3(C(=O)Nc4ccc(C#CCCO)cc43)[C@@H](C(=O)O)[C@H]12`, the composite z-score is 1.54 in assay [1]; 2.47 in assay [5]; -0.3 in assay [7]; 0.573 in [8]; 1.12 in [9]; -0.352 in assay [10]. In addition, the composite z-score was 1.58 in assay [11]; -0.878 in assay [12]; -0.721 in assay [13]; 0.608 in assay [15]; 1.03 in assay [16]; -0.0589 in assay [17]. Besides, the composite z-score in assay [18] is 0.14; in [19], -0.167; in assay [20], 1.24. For the same compound, the z-score is 1.14 (inactive) in assay [2]; -0.82 (inactive) in [3]; -0.103 (inactive) in assay [4]; 0.481 (inactive) in [6]; -2.02 (inactive) in assay [14].

With `C[C@@H]1C=CCC(=O)OC[C@H](C)C(=O)OC[C@H]2O[C@H]1C=C[C@H]2O`, the composite z-score in assay [1] was 0.047; in assay [5], 0.429; in [7] it was -0.18; in assay [8] it was 1.31; in assay [9] it was 0.272; in assay [10] it was -0.0039. In addition, the composite z-score in assay [11] is 0.128; in assay [12], -0.439; in assay [13], -0.833; in assay [15], 0.678; in assay [16], 0.387; in [17], 0.339. Besides, the composite z-score in assay [18] was 0.808; in assay [19], 0.545; in assay [20] it was -0.181. Also, the z-score is 1.1 (inactive) in assay [2]; -2.02 (inactive) in [3]; 0.614 (inactive) in assay [4]; 0.0861 (inactive) in assay [6]; 1.17 (inactive) in [14].

In the case of `CCOC(=O)CCN1C(=O)[C@H]2[C@H]3[C@H](O)[C@H](O)CC(=NNC(=O)OCc4ccc(OC)cc4)[C@@H]3CC[C@H]2C1=O`, the composite z-score is 0.372 in assay [1]; 0.97 in [5]; -0.157 in assay [7]; 0.38 in assay [8]; 1.08 in assay [9]; -0.0986 in assay [10]. The composite z-score in assay [11] is 0.0745; in assay [12] it was -0.0545; in [13], -0.476; in [15] it was 0.567; in assay [16], 0.754; in assay [17] it was 0.593. Also, the composite z-score in [18] is 1.32; in assay [19], 0.819; in [20], 0.334. In addition, the z-score was -0.162 (inactive) in [2]; 0.151 (inactive) in assay [3]; -0.3 (inactive) in assay [4]; 0.0856 (inactive) in assay [6]; 0.454 (inactive) in assay [14].
